Assay outcomes (PubChem)
Only some compounds are listed: those with a hit (about 19% of all), similar ones and a draw of the others.
ELG1 repair inh – ELG1-dependent DNA repair inhibition. HEK293T ELG1-luciferase reporter, luminescence, 16 h; DNA damage induced by 5-fluorouridine. AID 504467. 330,000 tested, 2.3% active. Potency, µM (highest dose often 46.1 µM), actives largely listed as inhibitors; also: nearly all actives have a fitted effect of over 55% in size
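Cells (2,000 per well) received 5-fluorouridine plus test compound or DMSO and were incubated 16 hr at 37 °C, 5% CO2. Luciferase activity was read by luminescence 30 min after ONE-Glo addition; signal suppression marked inhibition of damage-induced ELG1 function.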
IL1B secr inh – inhibitors of inflammasome signaling (IL-1 beta secretion) | activity change, % at 57.5 µM | THP-1 LPS/ATP IL-1B secretion, AlphaLISA, 16 h; stronger effect = lower value | 360,000 tested, 4.7% active; in the data active = activity change below about -50%; inconclusive = mostly about -30% to -49%
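THP-1 cells pretreated 1 hr with compounds (up to 57.5 uM final), then stimulated with LPS (250 ng/mL final) plus ATP (1.25 mM final); secreted IL-1B measured by AlphaLISA after 16 hr, decreased signal indicating inhibition.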
DT40 TDP1 no CPT – qHTS for Inhibitors of human tyrosyl-DNA phosphodiesterase 1 (TDP1): qHTS in cells in absence of CPT. AID 686978, 2013. 420,000 tested, 15% active. Potency, µM (titrated, usually from 46.2 µM), hits mostly inhibitors. DT40 Tdp1-/- hTDP1 cells, no CPT, ATP luminescence, 48 h; also: nearly all actives have a fitted effect of over 55% in size
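Compound effects on proliferation are scored in DT40 Tdp1-/-;hTDP1 cells in the absence of CPT. ATP levels (CellTiter-Glo luminescence) are recorded after a ≥48 hr, 37 °C incubation.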
HT1080-NT tox – kills 2HG-producing HT-1080-NT fibrosarcoma cells; HT-1080-NT fibrosarcoma viability, CellTiter-Glo ATP luminescence, 48 h; Potency, µM (top dose mostly 46.1 µM), hits mostly cytotoxic; 360,000 tested, 1.6% active;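 also: NT is the 2HG producing partner of a matched IDH1 knockdown line; nearly all actives have a fitted effect of over 55% in size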
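HT-1080-NT; 750 cells/well; 5% FBS RPMI; 48 h compound, 37 degrees C; CellTiter-Glo luminescence; curve fitting and curve-class assignment.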
HT1080 IDH1KD tx – toxicity to HT-1080 IDH1 knockdown cells (counter line); HT-1080 IDH1 knockdown viability, ATP luminescence, 48 h; Potency, µM (top dose mostly 46.1 µM), usual class: cytotoxic; 360,000 tested, 2% active
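Assay cells: HT-1080 with IDH1 knockdown, 750 per well, RPMI/5% FBS. Exposure: 48 h at 37 °C following 2 h pre-incubation. Read: CellTiter-Glo luminescence; fitted concentration-response, curve class assigned.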
TDP1 cell CPT – growth inhibition of DT40 Tdp1-/-;hTDP1 cells with camptothecin (screen for TDP1 inhibitors). chicken DT40 Tdp1-/-;hTDP1 cells + 20 nM CPT, ATP luminescence, 48 h. Potency, µM (top dose mostly 46.2 µM), usual class: inhibitors. 420,000 tested, 12% active; also: nearly all actives have a fitted effect of over 55% in size
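Chicken DT40 Tdp1-/- cells stably complemented with human TDP1 were seeded at 400 cells/well in medium containing 20 nM camptothecin, exposed to pin-transferred compounds, and grown at 37 °C for at least 48 hr. Viability was read as ATP luminescence.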
Large screens that a line does not name were inactive. Unless noted, calls follow the shape of the dose curve; as a rule, active = well fitted curve in the direction sought with a large enough effect; inconclusive = small, poorly fitted or top-dose-only effect, or another doubt; inactive = no such curve, though single readings can be large; an effect the other way counts as inactive or inconclusive.

CCC(=O)N1CCc2cc(Br)cc(S(=O)(=O)NCCc3cccc(C)c3)c21	DT40 TDP1 no CPT 23.1µM, TDP1 cell CPT 16.4µM (no result: ELG1 repair inh, IL1B secr inh, HT1080-NT tox, HT1080 IDH1KD tx)
CC(=O)Oc1ccc(C(=O)Nc2cccc3c2CCCC3)cc1	none
COc1ccc(CCNC(=O)c2coc(=O)c(Br)c2)cc1	ELG1 repair inh inconclusive, DT40 TDP1 no CPT 1.3µM, HT1080-NT tox inconclusive, HT1080 IDH1KD tx inconclusive, TDP1 cell CPT 0.651µM
COc1ccc(C2CC(C(F)(F)F)n3ncc(C(=O)Nc4cccc(O)c4)c3N2)cc1OC (stereo unspecified)	ELG1 repair inh 14.6µM, DT40 TDP1 no CPT inconclusive
COc1ccc(-c2cc(C(F)(F)F)nc(NCCc3ccccc3)n2)cc1OC	none (no result: ELG1 repair inh, IL1B secr inh, HT1080-NT tox, HT1080 IDH1KD tx)
Cc1cc(NCCCO)n2nc(-c3cccs3)cc2n1	ELG1 repair inh inconclusive (no result: IL1B secr inh)
Cc1nn(-c2ccccc2)c(Cl)c1/C=C/C(=O)c1ccccc1	ELG1 repair inh inconclusive, IL1B secr inh -95, DT40 TDP1 no CPT inconclusive, HT1080-NT tox inconclusive, HT1080 IDH1KD tx inconclusive, TDP1 cell CPT inconclusive
CC(Oc1ccc(Cl)cc1Cl)c1ccnc(N)n1 (stereo unspecified)	IL1B secr inh -56, HT1080 IDH1KD tx inconclusive
CCc1nc2c(OCc3ccccc3)cccn2c1N(C)C(=O)COc1ccccc1	DT40 TDP1 no CPT inconclusive, TDP1 cell CPT 23µM (no result: ELG1 repair inh)
O=c1[nH]c(C(Cl)(Cl)Cl)nc2ccc3ccccc3c12	none
COc1ccc(Cc2c(-c3cccc(Cl)c3)nc3ccc(C)cn23)c(C)c1	DT40 TDP1 no CPT 21µM, HT1080-NT tox inconclusive, HT1080 IDH1KD tx inconclusive, TDP1 cell CPT 16µM (no result: ELG1 repair inh)
CCOC(=O)C1CCC(CN(Cc2ccc(OC)cc2)S(=O)(=O)c2ccc(C)cc2)CC1 (stereo unspecified)	DT40 TDP1 no CPT 13µM, TDP1 cell CPT 21µM (no result: ELG1 repair inh, IL1B secr inh, HT1080-NT tox, HT1080 IDH1KD tx)
CCC(C(=O)Nc1cccc(C(F)(F)F)c1)c1ccccc1 (stereo unspecified)	DT40 TDP1 no CPT inconclusive, HT1080-NT tox inconclusive, HT1080 IDH1KD tx inconclusive, TDP1 cell CPT inconclusive
O=C(c1cccc(F)c1)N1CCC2(CCCN(Cc3nccs3)C2)CC1	none (no result: ELG1 repair inh, IL1B secr inh, HT1080-NT tox, HT1080 IDH1KD tx)
COc1ccc2c(c1)c1c(c(=O)n(-c3cccc(C)c3)c(=O)n1Cc1cccc(Cl)c1)n2C	DT40 TDP1 no CPT 5.8µM, TDP1 cell CPT 7.31µM (no result: ELG1 repair inh, IL1B secr inh, HT1080-NT tox, HT1080 IDH1KD tx)
CCCn1c(=O)n(N)c2ccccc21	none
Cc1oc(-c2ccccc2F)nc1CS(=O)(=O)CC(=O)N1CCN(c2ccc(Cl)cc2)CC1	DT40 TDP1 no CPT 21µM, TDP1 cell CPT 26µM (no result: ELG1 repair inh, IL1B secr inh, HT1080-NT tox, HT1080 IDH1KD tx)
COc1cccc(NC(=O)Cn2c(=O)n(CCCCC(=O)NCc3ccccc3Cl)c(=O)c3ccccc32)c1	DT40 TDP1 no CPT 18µM, TDP1 cell CPT inconclusive (no result: ELG1 repair inh, IL1B secr inh, HT1080-NT tox, HT1080 IDH1KD tx)
C[C@H](NC(=O)c1ccc(C(C)(C)C)cc1)C(=O)N1CCOCC1	none
CCc1cccc(NC(=O)CCc2nc3cccnc3n2Cc2ccc(OC)cc2)c1	DT40 TDP1 no CPT inconclusive (no result: ELG1 repair inh, IL1B secr inh, HT1080-NT tox, HT1080 IDH1KD tx)
COCC(C)NC(=O)c1cc(OC)cc(OC)c1 (stereo unspecified)	none
Cc1ccc2c(c1)N(C(=O)CCC(=O)NCc1cccs1)CCO2	TDP1 cell CPT inconclusive (no result: ELG1 repair inh, IL1B secr inh, HT1080-NT tox, HT1080 IDH1KD tx)
Cc1cc(C)nc(NS(=O)(=O)c2ccc(NC(=O)c3cccc(N4C(=O)CCC4=O)c3)cc2)n1	HT1080-NT tox 23µM
COc1ccccc1-c1cncnc1NCc1cnc(C)cn1	TDP1 cell CPT inconclusive (no result: ELG1 repair inh, IL1B secr inh, HT1080-NT tox, HT1080 IDH1KD tx)
COc1cc(OC)cc(C(=O)NNC(=O)CCC(=O)c2cccs2)c1	none
CSc1cc(SC)ncn1	none (no result: ELG1 repair inh)
CCCOc1ccc(CSc2ncn[nH]2)cc1	ELG1 repair inh inconclusive, DT40 TDP1 no CPT 5.8µM, TDP1 cell CPT 4.61µM
CCc1nnc(NC(=O)c2cc([N+](=O)[O-])ccc2N2CCOCC2)s1	none
COc1cccc(-c2nc(CS(=O)(=O)CC(=O)N3CCN(c4ccccc4)CC3)c(C)o2)c1	DT40 TDP1 no CPT 23µM, TDP1 cell CPT inconclusive (no result: ELG1 repair inh, IL1B secr inh, HT1080-NT tox, HT1080 IDH1KD tx)
CCOc1ccc(N(CC(=O)Nc2ccc(F)c(F)c2)S(=O)(=O)c2c(C)noc2C)cc1	DT40 TDP1 no CPT inconclusive, TDP1 cell CPT inconclusive
C=CCn1cc(/C=N/NC(=O)COc2cccc3cccnc23)c2ccccc21	DT40 TDP1 no CPT 16µM, HT1080-NT tox inconclusive, TDP1 cell CPT 15µM
CC(C)(C)C(=O)NC(=S)Nc1ccc(Cc2ccncc2)cc1	ELG1 repair inh inconclusive, IL1B secr inh -65, DT40 TDP1 no CPT inconclusive, TDP1 cell CPT inconclusive
CC1CCN(S(=O)(=O)c2nnc(NC(=O)c3cccc(Cl)c3)s2)CC1	ELG1 repair inh inconclusive, DT40 TDP1 no CPT 21µM, TDP1 cell CPT 13µM
COc1ccc(NC(=O)C2=CC(c3ccco3)=NS(=O)(=O)N2C)cc1	ELG1 repair inh inconclusive
OC(CN1C2=NCCN2c2ccccc21)c1ccc(Br)cc1 (stereo unspecified)	ELG1 repair inh inconclusive, IL1B secr inh -62, DT40 TDP1 no CPT 21µM, TDP1 cell CPT inconclusive
CN(c1ccccc1)S(=O)(=O)c1cccc(NC(=O)CC(C)(C)C)c1	ELG1 repair inh inconclusive, DT40 TDP1 no CPT 15µM, TDP1 cell CPT 16µM
